Experimental data taken from PubChem BioAssay.
Active and inactive are the calls of the source. Unless noted, no rule for the calls is given here.

Key:
[1] = system: Wnt5a (protein binding on small-molecule microarray); test: small molecules binding Wnt5a protein – biophysical, small-molecule microarray, 635/667 nm fluorescence, primary screen (AID 1142); settings: 635 nm fluorescence, higher = more signal;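 also: fluorescence read at 667 nm with signal to noise per printed feature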
[2] = ATP-based viability of Huh7 replicon cells – cell-based, CellTiter-Glo luminescence, basal, 48 h, cytotoxicity control for HCV replication inhibitor project, primary screen (AID 1143); settings: higher = more signal, called active from +8 up or from −8 down;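 also: Huh7 hepatoma cells carrying a hepatitis C replication reporter with no stimulus; test concentration not given here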
[3] = Pseudomonas biofilm growth suppression – PAO1 strain, BacTiter-Glo luminescence, LB-PBS, primary screen (AID 1144); settings: P. aeruginosa PAO1 biofilm, 12 h, higher = more signal
[4] = basal CRE-LacZ reporter activity in PC12 – cell-based, unstimulated, primary screen (AID 1145); settings: no forskolin, luminescence, 4.5 h, higher = more signal, called active from +8 up or from −8 down
[5] = forskolin-driven CRE-LacZ activity in PC12 – cell-based, CRE-LacZ reporter, forskolin-stimulated, primary screen (AID 1146); settings: luminescence, 4.5 h, higher = more signal, called active from +8 up or from −8 down;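 also: PC12 cells with 6xCRE LacZ reporter stimulated by forskolin 10 µM; beta-galactosidase reporter signal reflecting CREB driven transcription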
[6] = molecular target: Streptavidin (Streptomyces avidinii) (UniProt P22629); test: compounds binding control protein streptavidin – biophysical, small-molecule microarray, 635/667 nm fluorescence, artefact control for SMM compound annotation, primary screen (AID 1147); settings: higher = more signal;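 also: signal reflects streptavidin binding to arrayed compounds as a control protein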
Streptavidin (Streptomyces avidinii), sequence (P22629 whole entry, looked up): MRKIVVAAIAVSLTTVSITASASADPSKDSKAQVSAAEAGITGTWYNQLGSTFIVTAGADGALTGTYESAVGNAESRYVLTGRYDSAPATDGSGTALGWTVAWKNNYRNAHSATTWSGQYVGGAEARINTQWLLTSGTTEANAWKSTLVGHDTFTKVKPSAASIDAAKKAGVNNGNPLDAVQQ

[7] = probe aInhba binding on compound microarray – biochemical, small-molecule microarray, 635/667 nm fluorescence, primary screen (AID 1148); settings: higher = more signal;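 also: score merges 667nm spot fluorescence with signal-to-noise for antibody binding to printed compounds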
[8] = molecular target: Torsin-1A (Homo sapiens) (UniProt O14656); test: TOR1A wild-type binding on microarray – cell lysate, small-molecule microarray, lysate, 635/667 nm, primary screen (AID 1149); settings: COS7 hTOR1A-WT lysate, 635 nm fluorescence, higher = more signal
Torsin-1A (Homo sapiens), sequence (O14656 whole entry, looked up): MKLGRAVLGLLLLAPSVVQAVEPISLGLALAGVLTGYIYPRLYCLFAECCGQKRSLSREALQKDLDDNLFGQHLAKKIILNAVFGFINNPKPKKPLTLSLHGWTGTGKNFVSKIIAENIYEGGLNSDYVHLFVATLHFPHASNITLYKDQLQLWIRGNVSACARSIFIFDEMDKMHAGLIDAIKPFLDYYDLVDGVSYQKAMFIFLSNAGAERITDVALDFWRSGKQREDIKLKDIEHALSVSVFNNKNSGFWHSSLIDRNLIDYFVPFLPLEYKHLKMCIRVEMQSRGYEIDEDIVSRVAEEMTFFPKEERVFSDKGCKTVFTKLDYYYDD

[9] = molecular target: Torsin-1A (Homo sapiens) (UniProt O14656); test: torsin A mutant lysate binding on microarrays – cell lysate, small-molecule microarray, COS7 lysate, 635/667 nm fluorescence, primary screen (AID 1150); settings: COS7 hTOR1A mutant lysate, 635 nm fluorescence, higher = more signal;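 also: score pools 667 nm emission and signal to noise measuring lysate protein binding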
[10] = system: Sonic hedgehog protein (Shh); test: Sonic hedgehog microarray binding compounds – biochemical, small-molecule microarray, 635/667 nm fluorescence, primary screen (AID 1151); settings: 635 nm fluorescence, higher = more signal;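 also: Shh protein binding to compounds spotted on small-molecule microarray slides; score combines spot fluorescence intensity with signal-to-noise across triplicate slides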
[11] = optical density shifts of acrAB sulA E. coli – strain DRC41, OD650, 48 h, E. coli filamentation inducer project, primary screen (AID 1152); settings: higher = more signal, called active from +8 up or from −8 down;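 also: E. coli MC1000 strain DRC41 lacking acrAB efflux pump and sulA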
[12] = probe aLefty1 binding on compound microarray – biochemical, small-molecule microarray, 635/667 nm fluorescence, primary screen (AID 1153); settings: higher = more signal;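 also: score merges spot fluorescence with signal-to-noise ratio from the scanned slide images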
[13] = plasmodial surface anion channel blockers, osmotic lysis – cell-based, P. falciparum Indochina, OD700, 1 h, primary screen (AID 1154); settings: P. falciparum Indochina infected RBC osmotic lysis, higher = more signal, called active from +8 up or from −8 down
[14] = plasmodial surface anion channel blockers, osmotic lysis – cell-based, P. falciparum Indochina, OD700, 2 h, primary screen (AID 1155);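 also: lysis reports solute entry through the parasite surface anion channel PSAC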; settings: P. falciparum Indochina infected erythrocytes, higher = more signal, called active from +8 up or from −8 down
[15] = changes in parasitized red cell lysis, either direction – P. falciparum Indochina, OD700, 3 h, PSAC antagonist project, primary screen (AID 1156); settings: P. falciparum-infected erythrocytes, osmotic lysis, higher = more signal, called active from +8 up or from −8 down
[16] = plasmodial surface anion channel blockers, osmotic lysis – cell-based, P. falciparum Indochina, OD700, 18 h, primary screen (AID 1157); settings: P. falciparum Indochina infected erythrocytes, osmotic lysis OD700, 18 h; higher = more signal, called active from +8 up or from −8 down
[17] = S6 kinase pathway phospho-S6 level changes – cell-based, A549, cytoblot, luminescence, serum-stimulated, primary screen (AID 1158); settings: 5 h, higher = more signal;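 also: serum-stimulated A549 lung adenocarcinoma cells; signal is phosphorylated S6 detected by cytoblot immunostaining with HRP secondary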
[18] = molecular target: NADPH oxidase 2 (Homo sapiens) (UniProt P04839); test: compounds shifting NOX2 Amplex Red fluorescence – cell-based, HEK293-NOX2, PMA-stimulated, NOX inhibitor project, primary screen (AID 1159); settings: 45 min, higher = more signal, called active from +8 up or from −8 down; also: test concentration not given here
NADPH oxidase 2 (Homo sapiens), sequence (P04839 whole entry, looked up): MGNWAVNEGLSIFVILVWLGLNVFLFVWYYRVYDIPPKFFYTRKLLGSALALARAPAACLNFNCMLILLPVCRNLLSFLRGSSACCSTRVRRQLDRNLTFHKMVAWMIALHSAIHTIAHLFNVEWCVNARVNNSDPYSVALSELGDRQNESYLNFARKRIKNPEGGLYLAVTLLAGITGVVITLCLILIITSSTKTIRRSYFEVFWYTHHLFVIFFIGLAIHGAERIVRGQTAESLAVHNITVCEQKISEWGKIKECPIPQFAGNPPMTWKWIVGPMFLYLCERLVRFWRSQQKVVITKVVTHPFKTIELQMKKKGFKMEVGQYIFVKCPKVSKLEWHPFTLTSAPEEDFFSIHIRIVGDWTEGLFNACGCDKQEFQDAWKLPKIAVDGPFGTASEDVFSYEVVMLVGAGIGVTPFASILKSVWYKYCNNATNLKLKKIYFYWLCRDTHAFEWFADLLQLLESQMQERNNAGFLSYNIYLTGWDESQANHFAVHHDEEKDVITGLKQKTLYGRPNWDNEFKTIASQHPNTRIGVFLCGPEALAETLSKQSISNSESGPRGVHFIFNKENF

[19] = molecular target: NADPH oxidase 4 (Homo sapiens) (UniProt Q9NPH5); test: compounds shifting NOX4 Amplex Red fluorescence – cell-based, HEK293-NOX4, tetracycline-induced, NOX inhibitor project, primary screen (AID 1160); settings: HEK293-NOX4, Amplex Red H2O2 fluorescence, 45 min; higher = more signal, called active from +8 up or from −8 down
NADPH oxidase 4 (Homo sapiens), sequence (Q9NPH5 whole entry, looked up): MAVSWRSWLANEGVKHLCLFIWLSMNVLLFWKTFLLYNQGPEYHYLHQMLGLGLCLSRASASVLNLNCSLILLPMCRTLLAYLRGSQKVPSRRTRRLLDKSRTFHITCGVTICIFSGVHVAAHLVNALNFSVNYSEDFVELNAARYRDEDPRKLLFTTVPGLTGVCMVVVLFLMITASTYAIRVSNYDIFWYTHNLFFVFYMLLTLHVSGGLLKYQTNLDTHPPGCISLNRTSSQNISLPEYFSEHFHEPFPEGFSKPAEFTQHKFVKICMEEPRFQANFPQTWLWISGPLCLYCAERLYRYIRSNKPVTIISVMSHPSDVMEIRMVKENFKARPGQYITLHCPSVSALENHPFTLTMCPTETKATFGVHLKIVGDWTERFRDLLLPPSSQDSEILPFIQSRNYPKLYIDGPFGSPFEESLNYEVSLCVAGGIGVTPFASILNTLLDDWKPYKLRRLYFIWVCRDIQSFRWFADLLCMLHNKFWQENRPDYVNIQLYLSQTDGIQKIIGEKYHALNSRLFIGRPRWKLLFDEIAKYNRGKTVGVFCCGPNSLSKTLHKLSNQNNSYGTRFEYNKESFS

[20] = molecular target: NADPH oxidase 5 (Homo sapiens) (UniProt Q96PH1); test: compounds shifting NOX5 Amplex Red fluorescence – cell-based, HEK293-NOX5, NOX inhibitor project, primary screen (AID 1161); settings: HEK293-NOX5, ionomycin, 45 min, higher = more signal
NADPH oxidase 5 (Homo sapiens), sequence (Q96PH1 whole entry, looked up): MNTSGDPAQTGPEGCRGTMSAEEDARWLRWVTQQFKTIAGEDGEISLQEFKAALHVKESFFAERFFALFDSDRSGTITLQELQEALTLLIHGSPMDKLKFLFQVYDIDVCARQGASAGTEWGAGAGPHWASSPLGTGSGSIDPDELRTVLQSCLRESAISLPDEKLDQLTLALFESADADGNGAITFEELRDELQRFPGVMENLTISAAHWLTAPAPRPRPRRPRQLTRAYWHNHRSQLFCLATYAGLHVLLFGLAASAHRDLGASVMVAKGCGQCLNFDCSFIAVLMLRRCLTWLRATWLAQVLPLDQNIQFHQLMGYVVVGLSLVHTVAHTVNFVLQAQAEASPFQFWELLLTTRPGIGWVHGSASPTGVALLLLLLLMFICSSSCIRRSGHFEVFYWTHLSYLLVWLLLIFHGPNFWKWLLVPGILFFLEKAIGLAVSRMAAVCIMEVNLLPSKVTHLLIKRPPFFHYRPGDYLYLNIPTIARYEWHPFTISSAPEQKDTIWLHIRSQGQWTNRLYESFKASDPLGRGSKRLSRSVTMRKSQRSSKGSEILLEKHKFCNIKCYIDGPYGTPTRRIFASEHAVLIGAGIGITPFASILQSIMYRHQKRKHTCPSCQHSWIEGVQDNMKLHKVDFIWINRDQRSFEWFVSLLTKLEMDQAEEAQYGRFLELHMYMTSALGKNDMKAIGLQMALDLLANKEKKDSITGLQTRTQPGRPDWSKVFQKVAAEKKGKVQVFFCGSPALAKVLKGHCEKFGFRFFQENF

Compound	composite z-score [1]	z-score [2]	z-score [3]	z-score [4]	z-score [5]	composite z-score [6]	composite z-score [7]	composite z-score [8]	composite z-score [9]	composite z-score [10]	z-score [11]	composite z-score [12]	z-score [13]	z-score [14]	z-score [15]	z-score [16]	z-score [17]	z-score [18]	z-score [19]	z-score [20]
CCOC(=O)C1=CC[C@@H](c2ccccc2)N(S(=O)(=O)c2ccc(C)cc2)[C@H]1C	0.532	-4.32 (inactive)	0.165 (inactive)	-0.0137 (inactive)	-0.664 (inactive)	1.85	-0.153	1.41	1.25	0.747	-1.29 (inactive)	0.0668	3.28 (inactive)	1.03 (inactive)	-0.392 (inactive)	0.215 (inactive)	-0.343	0.21 (inactive)	-0.291 (inactive)	0.0997
O=C(N1CCCCC1)[C@@]1(CCS(=O)(=O)c2ccccc2)N=C(c2ccc(OCCCO)cc2)O[C@H]1c1ccccc1	1.31	-5.06 (inactive)	-0.725 (inactive)	0.909 (inactive)	-0.516 (inactive)	-0.123	-0.0112	1.06	0.623	-0.442	0.646 (inactive)	0.347	30.1 (active)	24.2 (active)	2.17 (inactive)	4.24 (inactive)	2.24	-4.27 (inactive)	0.156 (inactive)	-4.84
O=C1C2C=CC(C(O)C(c3ccccc3)c3ccccc3)N(Nc3ccc([N+](=O)[O-])cc3)C2C(=O)N1c1ccccc1 (stereo not given)	0.528	-0.664 (inactive)	-1.81 (inactive)	-0.433 (inactive)	0.384 (inactive)	1.13	0.0183	0.738	0.871	0.762	-0.344 (inactive)	0.442	5.98 (inactive)	1.73 (inactive)	-0.186 (inactive)	1.29 (inactive)	-0.606	0.128 (inactive)	-1.06 (inactive)	-0.097
C=C(C(=O)CC[C@H](OC(=O)c1ccccc1-c1ccccc1C(=O)O)c1ccc(CO)o1)C(C)C	0.416	0.559 (inactive)	-1.11 (inactive)	0.406 (inactive)	2.42 (inactive)	0.194	-0.0933	0.427	0.669	1.71	-0.748 (inactive)	0.0026	2.22 (inactive)	0.36 (inactive)	1.19 (inactive)	0.233 (inactive)	0.124	-0.162 (inactive)	-0.621 (inactive)	-0.867
C=C(CCCC)/C(=C/C[C@@H](OC(=O)c1ccncc1)c1cccc(OCCO)c1)c1cc(C(=O)OC)ccc1OC	0.153	-1.36 (inactive)	-1.04 (inactive)	13.4 (active)	-1.47 (inactive)	0.788	0.0852	1.13	0.76	1.47	1.37 (inactive)	0.0371	21 (active)	3.89 (inactive)	2.48 (inactive)	1.26 (inactive)	-0.365	1.33 (inactive)	1.62 (inactive)	-0.975
Cc1cc(C)c(C(O)C2C=CC3C(=O)N(C)C(=O)C3N2N2CCCCC2)c(C)c1 (stereo not given)	0.423	1.09 (inactive)	-0.276 (inactive)	-0.14 (inactive)	0.56 (inactive)	1.4	0.233	0.0592	0.251	0.375	-1.06 (inactive)	0.554	-0.245 (inactive)	0.827 (inactive)	-0.285 (inactive)	1.12 (inactive)	-1.01	-0.669 (inactive)	0.167 (inactive)	-1.23
CC(C)=C1C(=O)C(c2ccccc2)=C2CN3C(=O)N(CCc4ccccc4)C(=O)[C@]3(Cc3ccccc3)[C@H]21	-0.355	-0.462 (inactive)	0.105 (inactive)	0.783 (inactive)	0.379 (inactive)	0.0686	0.128	-2.07	-1.13	-1.32	-1.7 (inactive)	0.341	20.9 (active)	3.79 (inactive)	1.3 (inactive)	0.913 (inactive)	-0.621	-0.379 (inactive)	0.1 (inactive)	0.365
O=C1C2C=CC(C(O)c3ccccc3)N(n3cnnc3)C2C(=O)N1Cc1ccccc1 (stereo not given)	0.068	0.455 (inactive)	-1.43 (inactive)	0.822 (inactive)	-0.5 (inactive)	0.266	0.241	0.148	-0.457	-0.189	-0.678 (inactive)	0.3	1.23 (inactive)	-0.137 (inactive)	-0.138 (inactive)	-1.55 (inactive)	0.591	0.569 (inactive)	-0.323 (inactive)	-0.324
O=C(NCc1ccccc1)[C@@]1(Cc2ccccc2)COC(c2ccc(OCCCO)cc2)=N1	0.369	-4.7 (inactive)	-0.607 (inactive)	-0.0157 (inactive)	-1.27 (inactive)	0.191	-0.0087	-0.0265	0.737	-0.587	-0.65 (inactive)	0.205	29.5 (active)	21.2 (active)	3.61 (inactive)	3.89 (inactive)	0.366	-3.55 (inactive)	-0.556 (inactive)	-2.81
CC(C)C[C@@H]1NC(=O)[C@H]2C[C@@H](C(=O)NCCCCCC[N+](C)(C)C)[C@@H](c3ccc(O)cc3)N2C1=O	-0.266	-0.0365 (inactive)	-0.337 (inactive)	-0.122 (inactive)	-0.281 (inactive)	-0.308	-0.0719	0.87	0.951	1.7	0.706 (inactive)	0.0502	1.8 (inactive)	0.459 (inactive)	-3.67 (inactive)	0.0558 (inactive)	-0.496	1.04 (inactive)	1 (inactive)	-0.306
COCCOC(=O)N1C(=O)[C@@]2(c3cc(C#CC4=CCCCC4)ccc31)[C@H](c1ccc(O)cc1)N1[C@H](c3ccccc3)[C@H](c3ccccc3)OC(=O)[C@H]1[C@@H]2C(=O)N1CCCCCCC1	0.288	-3.42 (inactive)	-0.307 (inactive)	-1.01 (inactive)	-1.09 (inactive)	1.29	0.0818	0.588	0.594	1.76	1.65 (inactive)	1.49	-0.138 (inactive)	-0.321 (inactive)	-0.52 (inactive)	0.389 (inactive)	-0.137	1.06 (inactive)	0.325 (inactive)	1.53
O=C1c2ccccc2[C@@]2(Cc3ccccc3N(CC(F)(F)F)C2=O)[C@H](c2ccc(CO)cc2)N1C1CCCCC1	0.327	-0.323 (inactive)	0.00188 (inactive)	-0.168 (inactive)	-0.838 (inactive)	-0.256	0.207	0.17	-0.309	0.522	0.969 (inactive)	0.062	0.856 (inactive)	0.81 (inactive)	0.0811 (inactive)	0.427 (inactive)	0.0443	0.161 (inactive)	-0.501 (inactive)	0.239
CCCN1C(=O)[C@@]2(CCS(=O)(=O)c3ccccc3)N=C(c3ccc(OCCCO)cc3)O[C@H]2c2ccccc21	0.286	-4.26 (inactive)	-1.6 (inactive)	0.997 (inactive)	-1.61 (inactive)	-0.0174	0.0528	0.069	0.655	1.58	0.33 (inactive)	0.498	34.1 (active)	32.4 (active)	1.93 (inactive)	3.19 (inactive)	0.43	-2.38 (inactive)	-0.683 (inactive)	-1.74
C=CC[C@@]1(C(=O)NCC(O)CO)N=C(c2ccc(OCCCO)cc2)O[C@@H]1c1ccccc1CN=[N+]=[N-] (stereo not given in full)	-0.233	-1.74 (inactive)	-0.427 (inactive)	-0.459 (inactive)	-0.783 (inactive)	0.0285	0.0705	1.09	2.13	-0.364	1.39 (inactive)	0.129	24.9 (active)	9.51 (active)	1.99 (inactive)	1.25 (inactive)	0.281	-0.424 (inactive)	0.495 (inactive)	-0.927
[N-]=[N+]=NCc1ccccc1C[C@]1(C(=O)N2CCCCC2)N=C(c2ccc(OCCCO)cc2)O[C@H]1c1ccccc1CN=[N+]=[N-]	0.129	-4.48 (inactive)	0.447 (inactive)	1.88 (inactive)	0.102 (inactive)	0.995	0.233	0.064	0.741	-0.0292	-0.481 (inactive)	0.42	16.1 (active)	3.02 (inactive)	2.16 (inactive)	1.16 (inactive)	-0.574	0.545 (inactive)	-0.692 (inactive)	-0.824
O=C1O[C@H](c2ccccc2)[C@H](c2ccccc2)N2[C@H]1[C@@H](C(=O)Nc1nc3ccccc3s1)[C@]1(C(=O)Nc3ccc(C#CC4(O)CCCCCC4)cc31)[C@H]2c1ccc(O)cc1	0.328	-0.859 (inactive)	-0.781 (inactive)	0.802 (inactive)	0.3 (inactive)	1.34	0.293	0.417	0.164	1.82	-1.07 (inactive)	0.308	0.797 (inactive)	1.57 (inactive)	0.315 (inactive)	1.38 (inactive)	-0.0907	1.03 (inactive)	-0.14 (inactive)	0.842
